# Source: PubChem BioAssay (National Center for Advancing Translational Sciences (NCATS))
# nsP2pro primary: inhibitors of chikungunya virus nsP2 protease; actives 1.1% (n = 31,000); FRET peptide cleavage, nsP2pro, fluorescence 1 h; Potency, µM (titrated, usually from 24.9 µM), for inactives: at the highest dose activity change, negative = inhibition, most hits filed as inhibitors; note: nearly all actives have a fitted effect of over 60% in size
#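 Enzyme 150 nM, substrate 2.5 uM (both final); Tris-HCl 10 mM pH 8.0 + 0.01% Tween 20; cpd up to 25 uM, 7 pts; 15 min preinc., 1 h RT; fluorescence ex 525/em 598.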
# CHIKV nsP2 cell: cell-based CHIKV nsP2 protease inhibition, secondary; shares compounds with nsP2pro primary; cell-based CHIKV nsP2 protease reporter assay; Potency, µM (highest dose often 51.1 µM), inactives show top-dose activity change, negative = inhibition, usual class: inhibitors; actives 10% (n = 450); AID 1964100; note: nearly all actives have a fitted effect of over 70% in size
# NSP2 full ctr: full-length CHIKV NSP2 protease inhibition, selectivity; shares compounds with nsP2pro primary; Full-length CHIKV NSP2 protease enzymatic counterscreen; Potency, µM (series often up to 50.7 µM), for inactives: at the top dose activity change, negative = inhibition, actives largely listed as inhibitors; actives 39% (n = 410); AID 1964101; note: nearly all actives have a fitted effect of over 65% in size
# Furin counter: selectivity counter-screen for CHIKV nsP2 protease inhibitors: human furin; shares compounds with nsP2pro primary; Recombinant human furin enzymatic counterscreen, fluorogenic substrate; Potency, µM (highest dose often 50.6 µM), without a hit: top-dose activity change, negative = inhibition, actives largely listed as inhibitors; actives 6% (n = 410)
# nsP2 NS23 pep: selectivity test for CHIKV nsP2 protease inhibitors: endogenous NS2/3 peptide. Purified CHIKV nsP2 protease, endogenous NS2/3 peptide cleavage. Potency, µM (series often up to 51 µM), for inactives: top-dose activity change, negative = inhibition, most hits filed as inhibitors. shares compounds with nsP2pro primary. AID 1964103. actives 34% (n = 410); note: nearly all actives have a fitted effect of over 55% in size
# Papain counter: selectivity counter-screen for CHIKV nsP2 protease inhibitors: papain. shares compounds with nsP2pro primary. purified papain protease activity, enzymatic inhibition. Potency, µM (doses to about 51 µM), for the others: at the highest dose activity change, negative = inhibition, hits mostly inhibitors. actives 5% (n = 410)
# nsP2pro conf qHTS: CHIKV nsP2 protease inhibition, confirmatory qHTS | AID 1964105 | actives 43% (n = 410) | CHIKV nsP2 protease enzymatic activity, qHTS | shares compounds with nsP2pro primary | Potency, µM (doses to about 25.5 µM), without a hit: top-dose activity change, negative = inhibition, actives largely listed as inhibitors; note: nearly all actives have a fitted effect of over 75% in size
# HCV NS3 counter: HCV NS3/4A protease inhibition, counterscreen. actives 20% (n = 410). shares compounds with nsP2pro primary. Potency, µM (doses to about 50.9 µM), hits mostly inhibitors. HCV NS3/4A protease biochemical counterscreen; note: nearly all actives have a fitted effect of over 55% in size
# Active calls of the source: *; i = inactive; ? = inconclusive; / = no result shown; [ ] = remark or other dose. The entries come from a sample that favours hits as a whole. Calls come from the whole dose curve. % is set by controls: 0 for no effect and ±100 for the full control effect; potency is the fitted concentration of half-maximal effect.
SMILES,nsP2pro primary,others
C/C=C/C=C/C=C/C(=O)O[C@@H]1C=C2COC(=O)[C@]2(O)[C@@]2(C)CCCC(C)(C)[C@H]12,1.3%[10 µM],
Cc1ccc(S(=O)(=O)Nc2cnccc2C(=O)Nc2nc(-c3cc4ccccc4o3)cs2)cc1,-7.0%,
COc1ccc(-c2csc(NC(=O)[C@H]3CCCCN3S(=O)(=O)c3ccc(C)cc3)n2)cc1,2.2%,
COc1cccc(COC2CN(CC(C)C)C(=O)CN(C(=O)c3csc(C(C)=O)c3)C2)c1 (configuration not stated),-5.6%,
N#CNC(=O)c1ccc(-n2cccc2/C=C2\NC(=O)N(CC(=O)Nc3ccc(F)cc3)C2=O)cc1,-0.4%,
CC(=O)Nc1ccc(-c2nc3ccccc3s2)cc1,i,
O=C(NCC(=O)N1CCCC1)Nc1ccc2ccccc2c1,?,CHIKV nsP2 cell=-3.3%;NSP2 full ctr=?;Furin counter=-5.2%;nsP2 NS23 pep=-25.4%;Papain counter=-1.2%;nsP2pro conf qHTS=-14.5%;HCV NS3 counter=i
Cc1c(P(=S)(c2ccccc2)c2ccccc2)c2ccccc2n1C(=O)NCc1ccccc1,-6.9%,
C[C@@H]1COCCN1c1cc(C2(S(C)(=N)=O)CC2)nc(-c2ccnc3[nH]ccc23)n1 (some centres not stated),i,
CC1=CC2/C=C(\C)CCC(O)C(O)/C=C/C(=O)OC23C(=O)NC(CC(C)C)C3C1C (configuration not stated),-14.5%[10 µM],
Cc1noc([C@@H]2CN(C(=O)c3cc(C4CC4)[nH]n3)C[C@H]2C(N)=O)n1,-13.7%,
Cc1nc([C@](C)(O)CO)sc1-c1cnc(N)c(O[C@H](C)c2cc(F)ccc2-n2nccn2)c1,7.85µM*,CHIKV nsP2 cell=-21.4%;NSP2 full ctr=-14.8%;Furin counter=3.2%;nsP2 NS23 pep=-22.9%;Papain counter=22.4%;nsP2pro conf qHTS=-11.6%;HCV NS3 counter=i
CCCc1nnc([C@H]2CCN(C(=O)c3ccccc3)C2)o1,2.5%[39.2 µM],
CC(C)[C@@H]1C[C@@H]2C[C@@H](Nc3ccccn3)C[C@]2(c2ccccc2)CO1,-0.6%,
CNc1nc2c(s1)C(c1ccccc1F)CC(=O)N2 (configuration not stated),1.58µM*,CHIKV nsP2 cell=7.9%;NSP2 full ctr=3.26µM*;Furin counter=-8.6%;nsP2 NS23 pep=4.61µM*;Papain counter=13.6%;nsP2pro conf qHTS=2.83µM*;HCV NS3 counter=?
O=C1COCC2(CN(c3ccc(C(F)(F)F)cn3)C2)CN1c1ccc(F)cc1,-10.7%[39.2 µM],
COC(=O)c1cc2c(C(F)(F)F)cc(-c3ccccc3)cc2n1O,127.7%,
Cc1cc(C)nc(NC(=S)N2CCN(c3cccc(C(F)(F)F)n3)CC2)c1,-34.8%,
Clc1ncoc1-c1c[nH]c2ccccc12,?,CHIKV nsP2 cell=-13.3%;NSP2 full ctr=-18.5%;Furin counter=-1.9%;nsP2 NS23 pep=-26.1%;Papain counter=-13.1%;nsP2pro conf qHTS=-22.3%;HCV NS3 counter=i
C=CCCOC(=O)N1C[C@@H](CO)[C@@H]2Oc3ccc(Cl)cc3[C@@H]21,-1.4%,
C/C(=C(\CCOC(=O)c1ccccc1)SS/C(CCOC(=O)c1ccccc1)=C(/C)N(C=O)Cc1cnc(C)nc1N)N(C=O)Cc1cnc(C)nc1N,8.81µM*,CHIKV nsP2 cell=-3.1%;NSP2 full ctr=13µM*;Furin counter=-7.7%;nsP2 NS23 pep=5.8µM*;Papain counter=-8.9%;nsP2pro conf qHTS=7.98µM*;HCV NS3 counter=5.8µM*
CCNC(=O)N(C1CC1)C1CCOC2(CCN(C(=O)COc3ccccc3)CC2)C1 (configuration not stated),-5.7%,
CC(C)(C)OC(=O)N[C@@H](Cc1ccc(O[S+](=O)([O-])c2cccc3cnccc23)cc1)C(=O)Nc1ccc(-c2ccccc2)cc1,-6.6%,
O=C(c1ccccc1)N(Cc1ccco1)Cc1cccs1,-22.0%,
